The values below come from PubChem BioAssay (EPA / NIEHS).

“And” between values parts separate entries of the source, which are not always exact repeats. Equal values may be shown once. Inconclusive results are not listed. The source made the active and inactive calls. How the source made its calls, unless noted: active means hit-call score of the fitted dose curve at least 0.9, where 1 is the maximum; inactive means score below 0.9.

The nature of experiment [1]: CCTE_Mundy_HCI_iCellGluta_NOG_NeuriteCount: CCTE's Neurite Outgrowth Assay in iCellGluta cells for Neurite Count, Mundy Lab (AID 2284342; active means hit-call score of the fitted dose curve at least 0.9, where 1 is the maximum;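 further: chemical exposure about 48 hours starting 2 hours after plating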).
A short description of experiment [2]: Tanguay_ZF_120hpf_AXIS: Oregon State University Tanguay Lab 120 Hour Post-fertilization zebrafish Assay for Axial Malformation (AID 2284398). A digest of the protocol: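 Scoring was binary (present or absent) for body-axis defects, judged by brightfield imaging at 120 hpf in surviving larvae. Exposure was static at 28C from 6 hpf in chorion-free 5D wild-type embryos, with 0.64% DMSO vehicle.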

A short description of experiment [3]: Tanguay_ZF_120hpf_MORT: Oregon State University Tanguay Lab 120 Hour Post-fertilization zebrafish Assay for Mortality (AID 2284399). In short, it runs like this:
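Mortality, recorded present/absent via brightfield imaging at 24 and 120 hpf, in 5D zebrafish embryos exposed statically from 6 hpf after pronase chorion removal. Exposure at 28C, 0.64% DMSO vehicle, DMSO baseline.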

Experiment [4] can be described thus: Tanguay_ZF_120hpf_EDEM: Oregon State University Tanguay Lab 120 Hour Post-fertilization zebrafish Assay for Edema Malformation (AID 2284400). In short, it runs like this:
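Edema recorded as a binary endpoint under brightfield at 120 hpf, excluding embryos that died. Exposure was static, sealed, 28C, from 6 hpf in dechorionated wild-type larvae, final DMSO 0.64%, DMSO as baseline.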

The next experiment relates to SERPINA7 (gene 6906). Briefly: CCTE_GLTED_hTBG: CCTE's human Thyroxine-binding Globulin (TBG) Inhibition Assay, Great Lakes Toxicology and Ecology Division (GLTED) Lab (AID 2284343; active means hit-call score of the fitted dose curve at least 0.9, where 1 is the maximum;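 further: active chemicals lower fluorescence versus DMSO baseline by displacing probe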). A digest of the protocol: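 Steps: combine TBG with chemical; incubate 2 hours so that disruptors release ANSA; record fluorescence (380 ex, 475 em). Loss of signal was fitted against DMSO controls.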

In experiment [5] the test system is SRY-box transcription factor 17 (SOX17) Protein Expression, Deisenroth Lab, SOX17 (gene 64321). Briefly: CCTE_Deisenroth_DEVTOX-GLR_legacy_Sox17: (Legacy) CCTE's DevTox GLR-Endo Assay Evaluation of SRY-box transcription factor 17 (SOX17) Protein Expression, Deisenroth Lab (AID 2284341). Conditions: actives raise or lower the signal. A digest of the protocol:
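Endoderm-differentiation readout in RUES2-GLR human pluripotent cells at 48 h, concentrations spanning 1 nM - 200 uM. Sox17-positive cells divided by total cell count; gain or loss relative to DMSO solvent control, n=4 experimental replicates.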

In experiment [6] the test system is SRY-box transcription factor 2 (SOX2) Protein Expression, Deisenroth Lab, SOX2 (gene 6657). Put plainly: CCTE_Deisenroth_DEVTOX-GLR_legacy_Sox2: (Legacy) CCTE's DevTox GLR-Endo Assay Evaluation of SRY-box transcription factor 2 (SOX2) Protein Expression, Deisenroth Lab (AID 2284346). In short, it runs like this:
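Read-out: fraction of Sox2+ cells by high-content fluorescence imaging of fixed RUES2-GLR cells after 48 h differentiation with two 24 h-spaced exposures. Positivity cutoff 5x BMAD above endoderm control median; 0.2% DMSO median subtracted.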

With `c1ccc2cc3ccccc3cc2c1`, the compound was classed as inactive in experiment [1].
With `Cn1cc[nH]c1=S`, in experiment [1], the result was inactive.
For the compound `OCCC(F)(F)C(F)(F)C(F)(F)C(F)(F)F`, the result in experiment [2], in experiment [3] and in experiment [4] was inactive.
By AC50 is commonly meant the midpoint of the concentration-response curve, whichever way the signal moves. In the case of `C=CCc1cc(S(=O)(=O)c2ccc(O)c(CC=C)c2)ccc1O`, the AC50 in the experiment with SERPINA7 (gene 6906) was 1.47 µM (active).
Turning to `C[C@]12C=CC(=O)C=C1CC[C@H]1[C@@H]3C[C@@H](O)[C@](O)(C(=O)CO)[C@@]3(C)C[C@H](O)[C@@]12F`, the AC50 in experiment [1] is 23.7 µM (active).
As to `CCCCCCCCCCCCCCCCOS(=O)(=O)O`, in the experiment on SERPINA7 (gene 6906), the AC50 was 2.91 µM (active).
For `FC(F)(F)C(F)(F)C(F)(F)C(F)(F)C(F)(F)C(F)(F)I`, the compound was classed as inactive in experiment [1], in experiment [2], in experiment [3] and in experiment [4].
Consider `NCC(F)(F)C(F)(F)C(F)(F)C(F)(F)F`, for which the compound was classed as inactive in experiment [2], in experiment [3] and in experiment [4].
`FC(F)=C(F)C(F)(F)C(F)(F)C(F)(F)C(F)(F)C(F)(F)C(F)(F)F`: the compound was classed as inactive in experiment [1], in experiment [2], in experiment [3] and in experiment [4].
Turning to `CCc1ccc(O)c(C(C)(C)C)c1`, the AC50 with SERPINA7 (gene 6906) was 35.3 µM (active).
For `Nc1ccn([C@@H]2O[C@H](CO)[C@@H](O)[C@@H]2O)c(=O)n1`, the AC50 in experiment [5] is 0.554 µM (active); in experiment [1], 959 nM (active) and 1.04 µM (active); in experiment [6], 0.937 µM (active).
On to `CCCC(CCC)C(=O)O`, for which the call in experiment [5] and in experiment [6] was inactive.
For `OC(O)(C(F)C(O)(O)C(F)(F)F)C(F)(F)F`, the compound was called inactive in experiment [1], in experiment [2] and in experiment [3]. Moreover, the half-maximal activity concentration (AC50) in experiment [4] is 66.9 µM (active).
As to `NNC(=O)c1ccncc1`, the compound was classed as inactive in experiment [5] and in experiment [6].
`O=C(Cl)C(F)(F)C(F)(F)C(F)(F)C(=O)Cl`: the result in experiment [1], in experiment [2] and in experiment [4] was inactive. For the same compound, the AC50 in experiment [3] was 57.6 µM (active).
As to `FC(F)(F)COC(OCC(F)(F)F)OCC(F)(F)F`, the outcome in experiment [2], in experiment [3] and in experiment [4] was inactive.
